This passage reports Potency and activity change, negative = cytotoxicity results from PubChem BioAssay (NCATS).

Holding throughout (experiment): Primary qHTS to identify gynecologic anti-cancer compounds using libraries of approved drugs and bioactive compounds (AID 1345084); further: nearly all actives have a fitted effect of over 55% in size
What all share (details): Gynecologic cancer cell panel viability, ATPlite luminescence, 48 h; series mostly up to 57.5 µM
(qHTS replaces the single test concentration by a dilution series.)

One test deals with PA-1. The method, boiled down: (§1)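 ATP-based viability (ATPlite), 1,000 cells/well, 16 h pre-incubation, 48 h compound at 37 C, 5% CO2, 15 min RT before read.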
The next test concerns SKOV3. The method, boiled down: as §1
Another test concerns Tov-21-G. The method, boiled down: as §1
A further test relates to Tov112D. In a few lines: as §1

Results filed as inconclusive are left out. Values without a mark were called inactive. Active and inactive are the calls of the source. The call rests on the fitted dose curve; in most records, active means well fitted cell-killing curve with a large enough effect; inconclusive means small, poorly fitted or top-dose-only effect, or effect the other way; inactive means flat fitted curve, though single readings scatter.
On the % scale 0 is the no-effect control and ±100 the full control effect; potency means the concentration at half of the fitted maximal effect.

`CC(=O)O[C@H]1[C@H](OC(=O)C(C)C)[C@]2(C)OC3(CC[C@]2(C)[C@H]2CCC[C@]4(CO4)[C@]12C)COC(=O)C3` (some centres not stated): the Potency result in the test with PA-1, in the test with SKOV3, with Tov-21-G and in the test on Tov112D was “inactive” throughout.
As for `COc1c2c(c(C)c3c1C(=O)OC3)OC1(C)CC(O)C34OC(OC)(CCC3(C)C1C2)OC4(C)CO` (configuration not stated), the Potency result in the test with PA-1, with SKOV3, in the test on Tov-21-G and in the test on Tov112D was “inactive” throughout.
Take `c1cc(-c2cc(C3CCNCC3)[nH]n2)ccn1`: the Potency entry in the test with PA-1, in the test with SKOV3, in the test with Tov-21-G and in the test on Tov112D was “inactive” each time.
Consider `COc1cc(/C=C/C(=O)O[C@H]2C[C@@H]3C(C(=O)O)=CO[C@@H](O[C@@H]4O[C@H](CO)[C@@H](O)[C@H](O)[C@H]4O)[C@@H]3[C@H]2C)ccc1O`, for which the Potency result in the test on PA-1, in the test on SKOV3, in the test with Tov-21-G and in the test on Tov112D was “inactive” in each case.
Consider `COc1ccc(CCc2nc3cc(-c4c(C)noc4C)ccc3n2C[C@H](C)N2CCOCC2)cc1Cl`, for which the Potency entry in the test on PA-1, in the test on SKOV3, with Tov-21-G and in the test on Tov112D was “inactive” throughout.
As for `C[C@@H]1O[C@@H](OC[C@H]2O[C@@H](OCc3ccccc3)[C@H](O)[C@@H](O)[C@@H]2O)[C@H](O)[C@H](O)[C@H]1O`, the Potency entry in the test with PA-1, in the test with SKOV3, with Tov-21-G and in the test on Tov112D was “inactive” each time.
In the case of `CC1OC(O[C@@H]2[C@@H](O)[C@H](OC(=O)[C@]34CCC(C)(C)C[C@H]3C3=CCC5[C@@]6(C)CC[C@H](O[C@@H]7O[C@H](C(=O)O)[C@@H](O)[C@H](O[C@@H]8OC[C@@H](O)[C@H](O)[C@H]8O)[C@H]7O[C@@H]7O[C@H](CO)[C@H](O)[C@H](O)[C@H]7O)[C@@](C)(C=O)C6CC[C@@]5(C)[C@]3(C)C[C@H]4O)O[C@H](C)[C@@H]2OC2OC(C)C(OC3OCC(O)C(O)C3O)C(O)C2O)C(O)C(O)C1O` (some centres not stated), the activity change, negative = cytotoxicity with PA-1 is -6.4% [at 6.55 µM]; in the test on SKOV3 it was -2.08% [at 6.55 µM]; in the test on Tov-21-G, 5.64% [at 6.55 µM]; with Tov112D, 10.7% [at 6.55 µM].
In the case of `CC(CNS(=O)(=O)C(C)C)c1ccc(-c2ccc(C#N)cc2)cc1` (configuration not stated), the Potency result in the test with PA-1 and in the test on Tov-21-G was “inactive” throughout. The Potency in the test with SKOV3 was 8.91 µM (active).
Regarding `Oc1ccc2c(-c3c(-c4ccccn4)nn4c3CCC4)ccnc2c1`, the Potency entry in the test with PA-1, in the test with SKOV3, in the test on Tov-21-G and in the test on Tov112D was “inactive” in each case.
On to `CN[C@H](CNC(=O)N1CCC[C@@H]([C@@H](OCCNC(=O)OC)c2cccc(Cl)c2)C1)C[C@H]1CCCOC1`, for which the Potency entry in the test with PA-1, with SKOV3, with Tov-21-G and in the test with Tov112D was “inactive” each time.
For `C=C1C(=O)OC2CC(COC(=O)C(C)C)=C(C(C)CCCOC(C)=O)[C@@H](OC(C)=O)C12` (some centres not stated), the Potency entry with PA-1, in the test on SKOV3, with Tov-21-G and in the test with Tov112D was “inactive” in each case.
As for `COc1cc(O)cc2c1C(=O)OC(C)CCCCCCC2` (configuration not stated), the Potency result with PA-1, in the test with SKOV3, in the test with Tov-21-G and with Tov112D was “inactive” in each case.
Regarding `Cc1oc2nc3c(c(NC(=O)CN4CCCC4=O)c2c1C)CCCC3`, the Potency result with PA-1, in the test on SKOV3 and with Tov-21-G was “inactive” in each case.
As to `C/C=C(/C)C(=O)OC1CC(C)(C)CC2C3=CCC4C5(C)CCC(OC6OC(C)C(OC7OC(C(=O)O)C(O)C(OC8OC(CO)C(O)C(O)C8OC8OC(CO)C(O)C(O)C8O)C7O)C(O)C6O)C(C)(C)C5CCC4(C)C3(C)C(OC(=O)/C=C/C=C/C=C/CCC)C(OC(C)=O)C12CO` (configuration not stated), the activity change, negative = cytotoxicity in the test with PA-1 is -0.509% [at 6.55 µM]; in the test with SKOV3, -20.2% [at 6.55 µM]; with Tov-21-G, -0.72% [at 6.55 µM]; in the test with Tov112D, 1.97% [at 6.55 µM].
Turning to `CCC(C)/C=C(C)/C=C/C1=CC2=C(Cl)C(=O)C(C)(OC(C)=O)C(=O)C2=CN1CCCCC(N)C(=O)O` (configuration not stated), the Potency entry with PA-1, in the test on SKOV3, in the test on Tov-21-G and with Tov112D was “inactive” each time.
On to `CC(=O)O[C@@H]1[C@H](O[C@@H]2OC[C@](O)(CO)[C@H]2O)[C@@H](O[C@@H]2O[C@@H](C)[C@H](O)[C@@H](O[C@@H]3O[C@H](CO)[C@@H](O)[C@H](O)[C@H]3O)[C@H]2O)[C@H](OC(=O)[C@]23CCC(C)(C)C[C@H]2C2=CCC4[C@@]5(C)C[C@H](O)[C@H](O[C@@H]6O[C@H](C(=O)O)[C@@H](O)[C@H](O)[C@H]6O)[C@@](C)(C(=O)O)C5CC[C@@]4(C)[C@]2(C)CC3)O[C@@H]1C` (some centres not stated), for which the activity change, negative = cytotoxicity is 3.28% [at 6.55 µM] in the test on PA-1, 27% [at 6.55 µM] in the test on SKOV3, 0.936% [at 6.55 µM] in the test on Tov-21-G and -2.6% [at 6.55 µM] with Tov112D.
Regarding `C=CC(C)(CCC=C(C)C)O[C@@H]1O[C@H](CO)[C@@H](O)[C@H](O)[C@H]1O` (some centres not stated), the Potency entry in the test with PA-1, in the test on SKOV3, in the test with Tov-21-G and with Tov112D was “inactive” each time.
For the compound `COc1cccc(CN(C(=O)CC(C)(C)C)C2CC(C(=O)N3CCNCC3)N(Cc3ccc4c(c3)OCO4)C2)c1` (configuration not stated), the Potency result in the test on PA-1, in the test with SKOV3, in the test with Tov-21-G and in the test on Tov112D was “inactive” throughout.
For the compound `CCC[C@H](N[C@@H](C)C(=O)N1[C@H](C(=O)O)C[C@@H]2CCCC[C@@H]21)C(=O)O`, the Potency entry with PA-1, in the test with SKOV3, with Tov-21-G and in the test on Tov112D was “inactive” each time.
`COc1cc(/C=C/C(=O)O[C@H]2[C@@H]3C=CO[C@@H](O[C@@H]4O[C@H](CO)[C@@H](O)[C@H](O)[C@H]4O)[C@@H]3[C@@]3(CO)O[C@@H]23)ccc1O`: the Potency entry in the test with PA-1, with SKOV3, in the test on Tov-21-G and in the test with Tov112D was “inactive” in each case.
As to `COc1cc(O)cc(O[C@@H]2O[C@H](CO)[C@@H](O[C@@H]3OC[C@](O)(CO)[C@H]3O)[C@H](O)[C@H]2O)c1OC`, the Potency entry with PA-1, in the test on SKOV3, with Tov-21-G and with Tov112D was “inactive” in each case.
